Measurements taken from PubChem BioAssay (NCI).
The panel holds about 83,000 compounds, 20% with a hit somewhere; the sample as a whole holds those more often.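 How to read the values: 0–100, growth inhibition (40 = 60% inhibited); 0, no net growth; -100 to 0, cell death (-40 = 40% of starting cells died; -100 = all dead).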 Unmarked numbers belong to inactive results. Active and inactive are the calls of the source. Rule for the calls: active = growth percent below 10; inactive = the rest.

Tests used:
Assay in all cases: NCI-60 one-dose screen, 48 h (100 = growth as untreated, 0 = no growth, -100 = all killed)
Settings in all cases: 10 µM
SK-MEL-2 melanoma = test system: SK-MEL-2 melanoma
EKVX NSCLC = test system: EKVX NSCLC
SN12C renal = test system: SN12C renal
UO-31 renal = test system: UO-31 renal
TK-10 renal = test system: TK-10 renal
ACHN renal = test system: ACHN renal
CAKI-1 renal = test system: CAKI-1 renal
CCRF-CEM leukemia = test system: CCRF-CEM leukemia
MOLT-4 leukemia = test system: MOLT-4 leukemia

Row | Structure (SMILES) | growth (SK-MEL-2 melanoma) [%] | growth (EKVX NSCLC) [%] | growth (SN12C renal) [%] | growth (UO-31 renal) [%] | growth (TK-10 renal) [%] | growth (ACHN renal) [%] | growth (CAKI-1 renal) [%] | growth (CCRF-CEM leukemia) [%] | growth (MOLT-4 leukemia)
1 | COc1ccc(-c2nn(-c3cccc(Cl)c3)cc2-c2cc(-c3cccs3)[nH]c(=S)n2)cc1 | 71.3 | 44.6 | 61.1 | 24.3 | 66.7 | 48.4 | 12.5 | 39.5 | 21.9%
2 | COc1ccc(-c2nn(-c3cccc(Cl)c3)cc2-c2cc(-c3ccccc3)nc(N)n2)cc1 | 83.6 | 58.2 | 35.8 | 60.8 | 86 | 71.1 | 29.2 | 41.1 | 6.55% (active)
3 | COc1ccc(-c2nn(-c3cccc(Cl)c3)cc2-c2nc(N)[nH]c(=O)c2C#N)cc1 | 70.9 | 31.8 | 84.9 | 29.7 | 110 | 87.5 | 30.6 | 61.6 | 53.7%
4 | CCC(c1ccc(OC)cc1)C(CC)c1ccc(O)c(CN2CCN(C)CC2)c1 (stereo unspecified) | 62.2 | 44.3 | 55.1 | 37.3 | 72.2 | 69 | 41.1 | 56.9 | 57.4%
5 | O=C1CCn2c1c(O)c1ccccc1c2=O | 126 | 94 | 108 | 96.5 | 107 | 111 | 86.3 | 99.6 | 106%
6 | COc1ccccc1-n1c(-c2sc(NC(C)=O)nc2C)n[nH]c1=S | 106 | 67.6 | 101 | 70.1 | 130 | 108 | 81 | 97.3 | 92.9%
7 | O=C(Nc1cc([N+](=O)[O-])c2[nH]c(=O)c3ccccc3c2c1)C(F)(F)F | 106 | 67.1 | 76.8 | 54.5 | 84 | 58.6 | 89.1 | 72.8 | 55.2%
8 | Cc1ccc(-n2c(C)nn3c(=O)c4c5c(sc4nc23)CN(C)CC5)cc1 | 95 | 95 | 97.6 | 83.2 | 82.4 | 101 | 88.5 | – | 97.9%
